The values that follow come from PubChem BioAssay (Tox21).

Each structure is given as a SMILES string. Inconclusive results are not listed. Active and inactive are the calls of the source. Calls come from the whole dose curve; as a rule, active = well fitted activation curve with a large enough effect in the repeat runs; inconclusive = weak or mixed curves; inactive = flat fitted curve, though single readings scatter.
% is set by controls: 0 for no effect and ±100 for the full control effect.

The nature of the assay: Caspase-3/7 induction in HepG2 cells by small molecules, qHTS assay (AID 1346978). Note: nearly all actives have a fitted effect of over 15% in size. To be noted: HepG2 caspase-3/7 activation, Caspase-Glo luminescence, 17 h; series mostly up to 92.4 µM; caspase activation: at the top concentration. The procedure, abridged: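 Caspase-3/7 induction was measured by Caspase-Glo 3/7 luminescence (30 min, room temperature) after a 17 hr compound exposure of wild-type HepG2 cells seeded at 2,000 per well and pre-incubated 5 hr.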
For `Cc1ccccc1N=C(N)N=C(N)N`, the “caspase activation” value was -0.36% (inactive).
For `FB(F)F` the value was -1.45% (inactive).
For `CCCC(=O)O[C@]1(C(=O)CC)CC[C@H]2[C@@H]3CCC4=CC(=O)CC[C@]4(C)[C@H]3[C@@H](O)C[C@@]21C` the value was -2.53% [at 42.5 µM] (inactive).
Turning to `CCO[Si](OCC)(OCC)c1ccccc1`, the “caspase activation” value is -1.17% (inactive).
The same measure for `Cc1cccc(C)c1NC(=O)CC12CCCN1CCC2`: 0.35% [at 42.5 µM] (inactive); for `O=S(=O)(O)c1cc(O)c(O)c(S(=O)(=O)O)c1`: 0% (inactive).
Turning to `CC(C)C1CCC(O)CC1` (stereo not drawn), the “caspase activation” value is 1.37% (inactive).
For `CC1=NN(c2cc(S(=O)(=O)O)ccc2Cl)C(=O)C1N=Nc1ccccc1` (stereo not drawn) the value was 1.48% (inactive); for `CC12CCC(C(=O)C1=O)C2(C)C` (stereo not drawn), 0.26% (inactive); for `C=CN1CCCCCC1=O`, 1.47% (inactive).
For `CCCCCCCCCCCCCCCCCCO` the value was -0.444% [at 42.5 µM] (inactive); for `CC(C)C(=O)OC(=O)C(C)C`, 0.0613% (inactive).
Take `[O-][n+]1cccc(CO)c1`: the “caspase activation” value is 0.419% [at 42.5 µM] (inactive).
Regarding `CCCCCC(=O)OCCc1ccccc1`, the “caspase activation” value is 0.284% (inactive).
For the molecule `CC(=O)NC(=O)c1ccccc1O`, the “caspase activation” value was 1.69% [at 42.5 µM] (inactive).
For `COc1cc(C(=O)OC(COCCC(C)C)CN2CCOCC2)cc(OC)c1OC` (stereo not drawn) the value was 0.273% [at 42.5 µM] (inactive); for `CO[Si](C)(OC)c1ccccc1`, 0.101% (inactive); for `C=COC(=O)C(C)(CC)CCC(C)C` (stereo not drawn), 0.242% (inactive).
For `C=C[Si](OC(C)=O)(OC(C)=O)OC(C)=O` the value was 0.725% (inactive); for `COc1c(N2CCNC(C)C2)c(F)cc2c(=O)c(C(=O)O)cn(C3CC3)c12` (stereo not drawn), -1.86% [at 42.5 µM] (inactive); for `CC1(C)OC[C@@H](COC(=O)CCc2ccc(OC[C@@H](O)CNCCNC(=O)N3CCOCC3)cc2)O1`, -0.0391% [at 42.5 µM] (inactive).
For `C=CC(C)(CCC=C(C)C)OC(=O)CC` (stereo not drawn) the value was -0.848% (inactive).
For `c1ccc(Cc2ccccc2)cc1`, the “caspase activation” value was 0.0636% (inactive).
For `CC(C)(C#N)Nc1nc(Cl)nc(NC2CC2)n1` the value was -0.942% (inactive); for `C=C(C)C(=O)OCC1CCCO1` (stereo not drawn), 0.366% (inactive).
In the case of `CC(=O)Nc1ccc(OCC(O)CNC(C)C)cc1` (stereo not drawn), the “caspase activation” value was 0.448% [at 42.5 µM] (inactive).
For `CN(C)[C@@H]1C(=O)C(C(=O)NCN2CCCC2)=C(O)[C@@]2(O)C(=O)C3=C(O)c4c(O)cccc4[C@@](C)(O)C3C[C@@H]12` (stereo partly drawn) the value was 0.805% [at 42.5 µM] (inactive); for `COc1cc(C(=O)NCc2ccc(OCCN(C)C)cc2)cc(OC)c1OC`, 0.815% [at 42.5 µM] (inactive); for `CCCC(C)C(=O)OCC` (stereo not drawn), 0.122% (inactive).
The same measure for `CCCCOC(=O)CCC(C)=O`: 0.285% (inactive); for `CC(C#N)(CCC(=O)O)N=NC(C)(C#N)CCC(=O)O` (stereo not drawn): 0.442% (inactive); for `O=S(=O)(O)c1cccc2ccccc12`: 0.815% (inactive).
The same measure for `CN(C)C(=O)Oc1cccc([N+](C)(C)C)c1`: 0.774% [at 42.5 µM] (inactive).
Consider `CC(=O)N[C@H]1[C@H]([C@H](O)[C@H](O)CO)OC(C(=O)O)=C[C@@H]1N=C(N)N`, for which the “caspase activation” value was 0.588% [at 42.5 µM] (inactive).
For `CCN[C@@H]1C[C@H](N)[C@@H](OC2OC(CN)=CCC2N)[C@H](O)[C@H]1O[C@H]1OC[C@](C)(O)[C@H](NC)[C@H]1O` (stereo partly drawn) the value was 0.0658% [at 0.349 µM] (inactive).
With `C=CC(=O)OCCCl`, the “caspase activation” value was 0.915% (inactive).
Take `CCCc1nn(C)c2c(=O)[nH]c(-c3cc(S(=O)(=O)N4CCN(C)CC4)ccc3OCC)nc12`: the “caspase activation” value was -0.433% [at 42.5 µM] (inactive).
For `C[N+]12CCC(CC1)C(OC(=O)C(O)(c1ccccc1)c1ccccc1)C2` (stereo not drawn), the “caspase activation” value was 3.42% [at 42.5 µM] (inactive).
